12-LOX inh = ALOX12 (human) lipoxygenase inhibition; P18054; purified 12hLO, xylenol orange hydroperoxide absorbance; Potency, µM (titrated, usually from 108 µM), for the others: top-dose activity change, negative = inhibition, actives largely listed as inhibitors; hit rate 1.1% among 580,000; AID 1671190; also: % is scaled to controls: 0 for no effect and ±100 for the full control effect
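Purified human 12hLO (150 nM final) in 25 mM Hepes, 0.01% Triton X-100, pH 7.0 was preincubated 15 min at room temperature with compound. Then 40 uM arachidonic acid was added, 30 min. Hydroperoxide was read by Fe-XO absorbance ratio 573/405 nm.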
BAZ2B block = BAZ2B (human) inhibition; AID 504333; Potency, µM (titrated, usually from 114 µM), without a hit: at the highest dose activity change, negative = inhibition, hits mostly inhibitors; hit rate 4.4% among 360,000; AlphaScreen BAZ2B-H3K14Ac peptide displacement; Q9UIF8; also: % is scaled to controls: 0 for no effect and ±100 for the full control effect; nearly all actives have a fitted effect of over 60% in size
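Complex of BAZ2B and biotin-H3K14Ac (50 nM apiece) forms over 30 min at RT, then faces library compounds up to 110 uM for another 30 min; AlphaScreen beads added, 20 min dark incubation, luminescence read.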
G9a block = blocks human histone lysine methyltransferase G9a; Q96KQ7; G9a H3K9 monomethylation, AlphaScreen, 2 h; Potency, µM (titrated, usually from 102 µM), without a hit: top-dose activity, negative = inhibition, actives largely listed as inhibitors; hit rate 8.8% among 350,000; AID 504332; also: % is scaled to controls: 0 for no effect and ±100 for the full control effect; nearly all actives have a fitted effect of over 75% in size
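Signal arises when biotinylated H3K9 peptide, once monomethylated, bridges streptavidin donor and antibody-captured acceptor beads. Enzyme at 20 nM was preincubated 15 min with test compounds; peptide 500 nM and SAM 20 uM then reacted for 2 h.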
HP1b binding inh = inhibitors of HP1-beta chromodomain binding to methylated histone tails. P83916. hit rate 0.56% among 390,000. AlphaScreen HP1-beta / biotin-H3K9me3 peptide binding. Potency, µM (highest dose often 114 µM), for the others: at the highest dose activity change, negative = inhibition, most hits filed as inhibitors; also: nearly all actives have a fitted effect of over 70% in size
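Compound inhibition of the preformed complex between 50 nM HP1-beta and 50 nM biotinylated H3K9me3 peptide was read by AlphaScreen. Buffer was PBS pH 7.4 with 0.01% Tween-20. Incubations ran 30 min at room temperature, with 10 ug/mL donor/acceptor beads.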
JMJD2A Tudor inh = blocks the human JMJD2A Tudor domain; O75164; AlphaScreen JMJD2A-Tudor / H3K4me3 peptide binding; Potency, µM (top dose mostly 114 µM), for the others: top-dose activity change, negative = inhibition, most hits filed as inhibitors; hit rate 4.4% among 390,000; also: % is scaled to controls: 0 for no effect and ±100 for the full control effect; nearly all actives have a fitted effect of over 50% in size
PLK1 PBD block = PLK1 (human) polo-box domain binding inhibition | P53350 | Plk1 PBD binding of FITC phosphopeptide, fluorescence polarization | Potency, µM, inactives show max response, negative = inhibition, actives largely listed as inhibitors | hit rate 2.8% among 360,000; also: series mostly up to about 57 µM; % is scaled to controls: 0 for no effect and ±100 for the full control effect; nearly all actives have a fitted effect of over 65% in size
Target sequence (P53350 whole entry, looked up, the tested form may be a part): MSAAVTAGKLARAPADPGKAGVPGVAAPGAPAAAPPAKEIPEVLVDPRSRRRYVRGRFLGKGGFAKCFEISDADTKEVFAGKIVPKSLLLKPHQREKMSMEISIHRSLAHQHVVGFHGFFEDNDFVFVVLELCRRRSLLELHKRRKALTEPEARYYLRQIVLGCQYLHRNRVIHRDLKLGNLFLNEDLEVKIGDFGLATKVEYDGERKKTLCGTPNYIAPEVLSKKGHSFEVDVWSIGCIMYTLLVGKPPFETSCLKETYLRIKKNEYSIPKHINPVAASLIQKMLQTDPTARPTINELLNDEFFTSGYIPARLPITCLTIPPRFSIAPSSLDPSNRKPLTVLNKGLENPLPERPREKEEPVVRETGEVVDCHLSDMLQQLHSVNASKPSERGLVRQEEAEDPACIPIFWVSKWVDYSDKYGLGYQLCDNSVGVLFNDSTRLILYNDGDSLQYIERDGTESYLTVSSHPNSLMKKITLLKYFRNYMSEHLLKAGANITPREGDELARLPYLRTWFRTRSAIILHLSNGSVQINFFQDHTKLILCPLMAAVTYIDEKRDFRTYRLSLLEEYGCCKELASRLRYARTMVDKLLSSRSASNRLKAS
Active calls of the source: *; ? = inconclusive; · = no result shown; [ ] = dose if it differs, or a comment. In the library only some 9% were active in any assay of this set; here they are far more common. Calls follow the shape of the dose curve; as a rule, active = well fitted curve in the direction sought with a large enough effect; inconclusive = small, poorly fitted or top-dose-only effect, or another doubt; inactive = no such curve, though single readings can be large; an effect the other way counts as inactive or inconclusive. Potency is read from the fitted curve at half-maximal effect.

SMILES	12-LOX inh	BAZ2B block	G9a block	HP1b binding inh	JMJD2A Tudor inh	PLK1 PBD block
COc1cccc(CN2CCNC(=O)C2CC(=O)N(C)CC2CCOCC2)c1 (stereo not given)	12.9%	-19.7%	-8.5%	21.5%	-4.9%	-2.4%
NC(=O)c1ccc(O[C@@H]2COCC[C@H]2NC(=O)CN2CCOC2=O)cc1	23.4%	·	·	·	·	·
O=C(COc1cccc2c1CCN(Cc1ccc(Br)cc1)C2=O)NCc1ccco1	-24.8%	?	?	-31.5%	50.1µM*	-17.2%
Cc1ccc(/C=C2/C(=O)c3ccc(C(=O)O)cc3C2=O)o1	?	11.2µM*	·	70.8µM*	28.2µM*	23.8µM*
Cc1nn(CCCC(=O)Nc2ccccn2)c(C)c1[N+](=O)[O-]	-1.7%	-8.9%	0.9%	20.3%	2.4%	-0.1%
CC1S/C(=N/N=C/c2ccco2)N(Cc2ccc(F)cc2)C1=O (stereo not given)	?	?	50.1µM*	15.5%	-16.6%	-18.2%
COc1ccc(-n2c(SCC(=O)Nc3cc(C)on3)nc3ccccc3c2=O)cc1Cl	0.0%	-2.4%	26.5%	23.1%	-20.7%	-3.4%
COc1ccccc1-n1c(SCC(=O)NCC2CCCO2)nc2c([nH]c3ccccc32)c1=O (stereo not given)	35.5µM*	-20.6%	2.3%	28.9%	-29.7%	-6.4%
CSc1nnc(-c2ccc(S(=O)(=O)N3CCOCC3)cc2)n1C	-2.0%	-17.1%	22.4µM*	43.9%	-3.2%	-12.6%
O=C(N/N=C\c1ccc([N+](=O)[O-])o1)c1cncc(Br)c1	256.9%	-1.0%	0.1%	13.6%	10.8%	-5.6%
Cc1ccc(-c2csc3nc4c5ccccc5c(NCCCN(C)C)nn4c(=O)c23)cc1	?	13.4%	35.5µM*	-20.0%	4.8%	-4.6%
S=C(NCc1ccccn1)NN=Cc1ccccn1	?	·	·	-3.7%	31.6µM*	-6.2%
COc1cc(/C=C(/C#N)c2ccc(C(F)(F)F)cn2)ccc1O	8.91µM*	·	·	·	·	·
CCOC(=O)c1c(C)[nH]c(C(=O)C(C)OC(=O)c2ccc(NC(=O)CC#N)cc2)c1C (stereo not given)	?	-31.0%	10.5%[12.7 µM]	3.8%	?	1.4%
C/C(=C\C(=O)c1ccc(C)o1)Nc1ccc2c(c1)OCO2	?	?	?	-21.1%	?	-5.1%
CCOC(=O)C1=C(CC)OC(N)=C(C#N)C1c1ccsc1 (stereo not given)	-23.7%	?	56.2µM*	30.3%	-1.4%	-11.3%
N#CC(C#N)=C1C=CC=CN1/C(=C\c1ccccc1Cl)C(=O)c1ccccc1	-24.9%	?	14.1µM*	?	50.1µM*	1.68µM*
Cc1ccc(/C=N/NC(=O)Cn2nnc(N)n2)o1	0.0%	-2.6%	44.7µM*	27.9%	-8.3%	-11.2%
O=C(CN1CCC(NC(=O)C2CCCCC2)CC1)Nc1ccccc1	?	·	·	-26.9%[57 µM]	0.891µM*	?
CC1Cc2ccccc2N1Cc1nc2cc(Cl)ccc2c(=O)[nH]1 (stereo not given)	0.0%	?	?	2.7%	?	-12.2%
CN(Cc1ncc[nH]1)C(=O)CC1C(=O)NCCN1Cc1c(F)cccc1Cl (stereo not given)	-1.3%	-9.0%	-9.0%	33.5%	-6.2%	-13.3%
O=C(NCCc1nc2ccccc2n1CCCOc1ccc(Cl)cc1)C1CCCCC1	?	-18.9%	-3.5%[59 µM]	33.1%	-3.7%	·
Cc1ccccc1NC(=O)c1c(C)[nH]c(=S)c(C#N)c1-c1ccc(Cl)cc1	31.5%	-4.1%	?	17.8%	-6.2%	-20.6%
Cc1cccc(-n2c(CNC(=O)Cc3ccccc3)n[nH]c2=S)c1	-17.0%	-13.9%	20µM*	36.5%	3.98µM*	-4.0%
CC/C=C\CCOC(=O)CCCCC	-0.4%[176 µM]	·	·	·	·	·
SMILES	12-LOX inh	BAZ2B block	G9a block	HP1b binding inh	JMJD2A Tudor inh	PLK1 PBD block
COC(=O)[C@]1(Cc2ccccc2)N[C@H](CN(C)C(=O)COc2ccccc2)[C@@H]2C(=O)N(Cc3ccccc3)C(=O)[C@@H]21	1.9%	·	·	42.6%	-10.1%	-6.1%
CC(C)(C)c1ccc(-c2nc(SCC(=O)Nc3ccc(Cl)cc3)[nH]c(=O)c2C#N)cc1	?	79.4µM*	-16.1%[59 µM]	23.7%	-32.1%	·
COc1ccc(C(=O)NC(=S)Nc2ccc(Cl)c(C(=O)O)c2)cc1	7.08µM*	-1.4%	50.1µM*	?	-5.6%	-19.1%
Cc1ccc(CC2CC(=O)N(c3nc4ccccc4s3)C2=O)cc1 (stereo not given)	0.0%	-14.1%	-18.8%	32.5%	-4.5%	-2.2%
COc1ccc(/C=C2\SC(=S)N(CCC(=O)N(CCO)Cc3ccccc3)C2=O)cc1OC	?	-1.0%	-8.0%	-10.7%	-34.4%	-2.1%
COc1ccc(S(=O)(=O)NNC(=O)c2csc(-n3nc(C)cc3C(F)(F)F)n2)cc1OC	?	?	35.5µM*	12.0%	-8.2%	-5.3%
CCN(CC)C(=O)CC(c1ccc(N(C)C)cc1)c1c(OC)cc(OC)c2ccc(=O)oc12 (stereo not given)	-12.2%	?	?	-17.7%	44.7µM*	-13.1%
O=C(Cc1ccc(Cl)cc1)N1CCC2(CC1)NC(=O)N(c1cccc(F)c1)N2	3.16µM*	·	·	·	·	·
O=C(COC(=O)/C=C/C(=O)N1CCN(c2ccccc2)CC1)NC(c1ccccc1)c1ccccc1	-7.7%	44.7µM*	?	22.4%	-29.8%	9.2%
Cn1cccc1C(=O)N1CC(CO)C2(CCNCC2)C1 (stereo not given)	16.2%	·	·	·	·	·
O=C1CSC(c2ccccc2F)N1CCN1CCCCC1 (stereo not given)	0.0%	-36.7%	79.4µM*	34.6%	-11.7%	0.8%
COc1ccc(S(=O)(=O)N2CCN(C(=O)C3CCCO3)CC2)cc1 (stereo not given)	0.0%	-1.3%	19.7%	24.9%	-13.2%	-6.4%
CCOc1ccc(-n2c(C)cc(C(=O)CCl)c2C)cc1	?	-22.5%	44.7µM*	?	?	?
Cc1cc(C)nc(CCNC(=O)CC2C(=O)NCCN2Cc2ccc(F)cc2Cl)n1 (stereo not given)	11.4%	-5.2%	44.7µM*	16.2%	-7.3%	-8.8%
NC(=O)C[n+]1cccc(/C=N/O)c1	1.8%	-12.0%	·	10.9%	-5.5%	-3.6%
COc1cccc2cc(-c3nc4ccccc4o3)c(=O)oc12	4.3%	-12.3%	-28.8%	15.0%	-9.0%[11.4 µM]	?
Brc1ccc(OCCOCCN2CCOCC2)cc1	-22.4%	-3.0%	-39.7%[12.7 µM]	7.5%	-12.2%	-3.3%
COc1ccc2[nH]c(-c3ccc(F)cc3F)cc(=O)c2c1	·	·	1.6%	·	·	·
CC(=O)N1CCc2cc(Br)cc(S(=O)(=O)NCc3ccccn3)c21	0.0%[57.4 µM]	-31.3%	?	-7.5%	79.4µM*	?
O=C1c2ccccc2CC1Sc1nnc(-c2ccncc2)o1 (stereo not given)	0.0%	-20.9%	?	45.3%	?	?
COc1ccccc1OCCOCCOc1ccc(C)cc1Br	-12.7%	139.9%	142.2%[59 µM]	244.2%	103.5%	-6.2%
